Screening data: PubChem, National Center for Advancing Translational Sciences (NCATS)
KB-V1 MDR tox – kills drug-selected multidrug resistant KB-V1 cells | KB-V1 MDR cells viability, CellTiter-Glo, 72 h | Potency, µM (series often up to 46.1 µM), hits mostly cytotoxic | 400,000 tested, 3.4% active; note: % is set by controls: 0 for no effect and ±100 for the full control effect; nearly all actives have a fitted effect of over 60% in size
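Cells of the MDR subline KB-V1 are plated, dosed with compound at multiple concentrations, and incubated 72 h at 37 degrees C; CellTiter-Glo is then added and luminescence read after 10 min.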
HT1080 IDH1KD tx – kills HT-1080 cells with IDH1 knockdown; 360,000 tested, 2% active; HT-1080 IDH1 knockdown viability, ATP luminescence, 48 h; AID 686971; Potency, µM (doses to about 46.1 µM), inactives show top-dose activity, negative = toxicity, hits mostly cytotoxic;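 note: 0% = DMSO wells and -100% = cell-free medium wells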
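CellTiter-Glo luminescence after 48 h compound exposure at 37 degrees C of IDH1-knockdown HT-1080 cells in 5% FBS RPMI. %Activity scaled between DMSO wells and cell-free media wells, with curves fitted and assigned curve classes.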
HT1080-NT tox – kills 2HG-producing HT-1080-NT fibrosarcoma cells | HT-1080-NT fibrosarcoma viability, CellTiter-Glo ATP luminescence, 48 h | Potency, µM (top dose mostly 46.1 µM), inactives show at the top dose activity, negative = less viability, actives largely listed as cytotoxic | 360,000 tested, 1.6% active | AID 686970;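 note: NT is the 2HG producing partner of a matched IDH1 knockdown line; 0% = DMSO-treated cells and -100% = media-only wells without cells; nearly all actives have a fitted effect of over 55% in size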
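Viability of the 2HG-overproducing fibrosarcoma line after 48 hours of compound exposure at 37 degrees C was determined by luminescence with CellTiter-Glo, and concentration-effect curves were then fitted and categorized.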
KB-3-1 cytotox – kills parental KB-3-1 adenocarcinoma cells; KB-3-1 viability, CellTiter-Glo ATP luminescence, 72 h; Potency, µM (titrated, usually from 46.1 µM), usual class: cytotoxic; 400,000 tested, 1.4% active; AID 1347075; note: % is set by controls: 0 for no effect and ±100 for the full control effect; nearly all actives have a fitted effect of over 60% in size
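Multi-concentration cytotoxicity screen in KB-3-1 cells grown in DMEM lacking phenol red with 10% FBS. After 72 h at 37 °C with compound, ATP-dependent luminescence was recorded.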
SW480 rerep – inducers of DNA re-replication in SW480 colon cancer cells; 340,000 tested, 1.8% active; Potency, µM (titrated, usually from 46.1 µM), for inactives: top-dose re-replication activation, hits mostly activators; SW480 DNA re-replication, Hoechst DNA content imaging, 48 h; note: % of control where 0% means no effect; nearly all actives have a fitted effect of over 55% in size
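DNA re-replication was detected as more nuclei of elevated Hoechst intensity after 48 hr exposure to compound (23 nL pinned per well of 250 cells).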
MCF10A rerep – induces DNA re-replication in MCF 10a normal breast cells | MCF 10A DNA re-replication, Hoechst nuclear intensity, 48 h | Potency, µM (titrated, usually from 46.1 µM), for the others: top-dose activity, positive = re-replication, usual class: activators | 350,000 tested, 2.9% active | AID 624296; note: % of control where 0% means no effect; nearly all actives have a fitted effect of over 50% in size
* = called active by the depositor; i = inactive; ? = inconclusive; . = not tested or not shown. Compounds with a hit are over-represented: about 7.9% of the library has one in this group of screens. Calls come from the whole dose curve; as a rule, active = well fitted curve in the direction sought with a large enough effect; inconclusive = small, poorly fitted or top-dose-only effect, or another doubt; inactive = no such curve, though single readings can be large; an effect the other way counts as inactive or inconclusive. Potency is the fitted concentration of half-maximal effect.

SMILES	KB-V1 MDR tox	HT1080 IDH1KD tx	HT1080-NT tox	KB-3-1 cytotox	SW480 rerep	MCF10A rerep
CCCc1cc2c(OC(=O)CC)c(-c3ccc(C(=O)OCC)o3)c(=O)oc2cc1OC	i	-7%	-5%	i	?	21µM*
CCCn1c(SCC(=O)N2c3ccccc3CCc3ccccc32)nc2c1c(=O)n(C)c(=O)n2C	4.1µM*	1%	8%	i	-2%	5%
O=C(Nc1nc2ccccc2s1)C1CCN(S(=O)(=O)c2cc([N+](=O)[O-])ccc2Cl)CC1	13µM*	16µM*	?	2.3µM*	?	3%
O=C(CCN1C(=O)/C(=C/c2cccs2)SC1=S)N1CCCCC1	?	?	?	?	23µM*	?
COc1ccc(-c2noc([C@@H]3O[C@H](CO)[C@H](O)[C@H](O)[C@H]3O)n2)cc1OC	i	4%	25%	i	.	.
Cc1nc2ccccc2n1/N=C/c1ccc([N+](=O)[O-])o1	i	10µM*	13µM*	i	6%	2%
Cc1cccc(-n2ncc3c(NNC(=O)c4ccccc4Cl)ncnc32)c1	?	.	.	i	.	.
Cc1cccc(C(=O)Oc2ccccc2/C=N/Nc2ccc([N+](=O)[O-])cc2)c1	i	-10%	-14%	?	13µM*	?
CC(=O)Nc1ccc(NC(=O)CN2C(=O)CCc3cc(S(=O)(=O)N4CCCCC4)ccc32)cc1	i	.	.	i	.	.
O=C1CN(C(=O)c2ccccc2)c2ccccc2N1	i	5%	6%	i	-8%	-1%
COc1ccc2cc(CNc3ccccc3)c(=O)n(CC(=O)Nc3ccc(C(C)=O)cc3)c2c1	i	.	.	i	.	.
COc1ccc(-c2nc(-c3ccc4c(c3)OCO4)[nH]c2-c2ccc(OC)cc2)cc1	21µM*	?	18µM*	i	?	?
CCCCCn1c(CN2CCCCC2C)nc2c1c(=O)n(C)c(=O)n2C (configuration not stated)	4.6µM*	-6%	-3%	i	-5%	?
CCN(Cc1ccccc1)C(=O)c1ccc(CNS(=O)(=O)c2ccc(C)cc2)cc1	18µM*	-8%	-1%	i	82%	21µM*
COc1ccc(N=C2SC(CC(=O)Nc3ccccc3)C(=O)N2Cc2ccccn2)cc1 (configuration not stated)	?	-8%	-27%	i	?	2%
C/C(=N/Nc1nc(C)cc(C)n1)c1ccc(Br)cc1	?	-20%	-9%	i	?	-7%
CCCNC(=O)c1c(N)n(-c2ccc3c(c2)OCO3)c2nc3ccccc3nc12	i	2%	4%	?	?	17%
CN(C)S(=O)(=O)c1ccc(N2CCCC2)c(C(=O)Nc2ccc(F)cc2F)c1	i	2%	2%	i	-3%	1%
COc1ccc(-n2sc3c(c2=S)-c2cc(OC)ccc2NC3(C)C)cc1	i	?	?	i	19%	18%
CCCOc1ccc(C(=O)Nc2ccc(C)cc2[N+](=O)[O-])cc1	i	6%	12%	i	-1%	?
COC(=O)c1ccc2nc(Nc3nc4ccc(F)cc4s3)sc2c1	i	?	?	i	?	?
O=C(CN1C(=O)COc2ccccc21)Nc1ccccc1F	i	-2%	-1%	?	4%	14%
CCN(CC)S(=O)(=O)c1ccc(-c2cn3ccccc3n2)cc1	?	-3%	-5%	i	.	.
CCCCOC(=O)c1ccc(NC(=O)C2(c3cccs3)CCOCC2)cc1	i	.	.	i	.	.
Cc1cc(C)c(Cc2c(C)nc3c(C(=O)NCc4ccco4)cnn3c2C)c(C)c1	2.9µM*	-5%	-1%	21µM*	-3%	?
SMILES	KB-V1 MDR tox	HT1080 IDH1KD tx	HT1080-NT tox	KB-3-1 cytotox	SW480 rerep	MCF10A rerep
CCc1cnc2c(c1SCc1ccccc1C)c(=O)n(C)c(=O)n2C	i	.	.	i	.	.
COc1ccc(-c2onc(C)c2-c2ccc(C(=O)OC(C)C)o2)c(O)c1	21µM*	3%	5%	?	16%	?
CCCc1cc(C(=O)NNC(=S)Nc2cccc(C)c2)cs1	15µM*	0%	-6%	i	-9%	20%
O=C(NNS(=O)(=O)c1ccc(Br)cc1)c1ccncc1	i	23%	4%	i	4%	1%
CCNC(=O)C1(C)CCCN(C(=O)c2ccc(C(F)(F)F)nc2C)C1 (configuration not stated)	i	22%	24%	i	.	.
C[N+]1(C)[C@@H]2CC(OC(=O)C(O)(c3cccs3)c3cccs3)C[C@H]1[C@@H]1O[C@@H]12 (some centres not stated)	.	.	.	.	0%	4%
O=S(=O)(c1ccc2nc(Cc3cccc(C(F)(F)F)c3)[nH]c2c1)N1CCOCC1	i	4%	7%	i	?	2.9µM*
O=C1C2=C(Nc3ccccc3SC2c2ccco2)c2ccccc21 (configuration not stated)	i	-26%	-29%	i	6%	16µM*
COc1ccccc1-c1nc2n(n1)C(c1ccccc1Cl)C(C(=O)Nc1cccnc1)=C(C)N2 (configuration not stated)	i	.	.	i	.	.
C[n+]1cccc(C2C(C#N)=C(N)Oc3c2ccc2ccccc32)c1 (configuration not stated)	?	15µM*	12µM*	?	18µM*	?
COc1ccc(/C=C2\CCc3ccccc3C2=O)cc1O	5.2µM*	4.1µM*	2.3µM*	3.7µM*	0.52µM*	?
CCCN1C(=O)c2ccccc2NC1c1ccc(Cl)c(Cl)c1 (configuration not stated)	i	-2%	0%	?	0%	16%
COc1ccc(-c2cc(C(C)=O)c(C)n2CCC(=O)Nc2ccc(C)cc2Cl)cc1	i	.	.	i	.	.
CCOC(=O)c1c(NC(=O)c2cc(CC)on2)sc(C)c1C	?	.	.	i	.	.
COc1cc(OC)c2c(-c3cccc(-c4ccc(C#N)cc4)c3)cc(=O)oc2c1	?	-19%	?	i	?	?
COc1ccccc1CCC(=O)Nc1ccc2c(c1)c(=O)n(C)n2-c1cccs1	i	?	?	3.3µM*	.	.
O=S(=O)(CCS(=O)(=O)c1ccccc1)c1ccccc1	i	?	-1%	i	16µM*	?
O=C1Nc2ccccc2/C1=C/c1cnc(-c2ccccc2)[nH]1	i	?	?	i	-22%	-3%
